Assay results as given in publication PMC7862700, “An all-to-all approach to the identification of sequence-specific readers for epigenetic DNA modifications on cytosine”.

Legend:
Assay in all cases: DAPPL (digital affinity profiling via proximity ligation, sequencing); 10 mM Tris-HCl pH 7.5, 50 mM NaCl, 1 mM DTT, 4% glycerol, room temperature, 30 min; GST-TFs on glutathione beads, 16-mer random dsDNA library, 0.1% formaldehyde crosslink after washing; high values mean tight binding
[1] = target: T1, FLI1 (Homo sapiens, UniProt Q01543 1-452); settings: protein: recombinant; tags: N-terminal GST; dsDNA, one strand shown
T1 sequence: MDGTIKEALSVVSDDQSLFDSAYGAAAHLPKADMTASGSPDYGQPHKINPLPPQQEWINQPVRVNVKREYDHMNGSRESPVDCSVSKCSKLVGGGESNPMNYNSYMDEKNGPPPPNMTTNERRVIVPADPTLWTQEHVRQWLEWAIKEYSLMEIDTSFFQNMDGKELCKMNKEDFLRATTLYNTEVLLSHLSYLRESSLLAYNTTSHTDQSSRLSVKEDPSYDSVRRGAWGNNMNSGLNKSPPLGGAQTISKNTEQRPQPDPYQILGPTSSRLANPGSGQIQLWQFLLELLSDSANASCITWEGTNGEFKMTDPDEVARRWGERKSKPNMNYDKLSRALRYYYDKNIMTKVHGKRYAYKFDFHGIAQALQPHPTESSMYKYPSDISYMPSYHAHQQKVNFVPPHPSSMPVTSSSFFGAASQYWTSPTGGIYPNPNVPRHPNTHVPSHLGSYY
Summary of the method: (§1)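 Binding signal is given per hexamer as its read frequency for a factor divided by its frequency in the tag-only sample. GST-fused human transcription factors were expressed in yeast, captured on glutathione beads, barcoded with DNA and pooled with that sample, then incubated with 200 nmole of a 16-mer random double-stranded DNA library in Tris/NaCl/DTT/glycerol buffer for 30 min at room temperature. The pools were then washed, crosslinked, proximity-ligated, amplified by PCR and sequenced on an Illumina NextSeq500.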

[2] = target: T2, ELK1 (Homo sapiens, UniProt P19419 1-428); settings: protein: recombinant; tags: N-terminal GST; dsDNA, one strand shown
T2 sequence: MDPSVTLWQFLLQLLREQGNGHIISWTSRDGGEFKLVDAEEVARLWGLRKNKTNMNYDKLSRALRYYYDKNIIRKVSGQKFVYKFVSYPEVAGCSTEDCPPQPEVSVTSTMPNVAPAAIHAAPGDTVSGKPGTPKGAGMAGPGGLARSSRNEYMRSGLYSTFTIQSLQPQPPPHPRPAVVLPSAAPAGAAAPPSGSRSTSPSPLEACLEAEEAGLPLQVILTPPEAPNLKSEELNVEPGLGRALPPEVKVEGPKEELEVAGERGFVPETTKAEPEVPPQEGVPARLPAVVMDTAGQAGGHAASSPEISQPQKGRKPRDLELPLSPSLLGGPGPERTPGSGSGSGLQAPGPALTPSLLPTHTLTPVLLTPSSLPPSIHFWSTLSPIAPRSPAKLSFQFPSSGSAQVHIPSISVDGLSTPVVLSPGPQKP
Summary of the method: as §1

[3] = target: T3, GABPA (Homo sapiens, UniProt Q06546 1-454); settings: protein: recombinant; tags: N-terminal GST; dsDNA, one strand shown
T3 sequence: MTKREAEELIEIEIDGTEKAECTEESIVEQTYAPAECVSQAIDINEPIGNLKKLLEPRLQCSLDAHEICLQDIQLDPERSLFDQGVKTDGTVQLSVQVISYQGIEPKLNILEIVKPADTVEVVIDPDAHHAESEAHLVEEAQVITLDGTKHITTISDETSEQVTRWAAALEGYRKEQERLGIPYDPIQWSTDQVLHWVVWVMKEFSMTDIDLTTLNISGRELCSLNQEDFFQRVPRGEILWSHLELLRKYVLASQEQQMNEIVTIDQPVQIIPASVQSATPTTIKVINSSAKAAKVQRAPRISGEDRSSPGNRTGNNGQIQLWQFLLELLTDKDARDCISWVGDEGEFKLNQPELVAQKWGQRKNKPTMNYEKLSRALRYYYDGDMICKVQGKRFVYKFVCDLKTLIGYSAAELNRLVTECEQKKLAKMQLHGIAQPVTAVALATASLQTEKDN
Summary of the method: as §1

[4] = target: T4, ERG (Homo sapiens, UniProt P11308 1-479); settings: protein: recombinant; tags: N-terminal GST; dsDNA, one strand shown
T4 sequence: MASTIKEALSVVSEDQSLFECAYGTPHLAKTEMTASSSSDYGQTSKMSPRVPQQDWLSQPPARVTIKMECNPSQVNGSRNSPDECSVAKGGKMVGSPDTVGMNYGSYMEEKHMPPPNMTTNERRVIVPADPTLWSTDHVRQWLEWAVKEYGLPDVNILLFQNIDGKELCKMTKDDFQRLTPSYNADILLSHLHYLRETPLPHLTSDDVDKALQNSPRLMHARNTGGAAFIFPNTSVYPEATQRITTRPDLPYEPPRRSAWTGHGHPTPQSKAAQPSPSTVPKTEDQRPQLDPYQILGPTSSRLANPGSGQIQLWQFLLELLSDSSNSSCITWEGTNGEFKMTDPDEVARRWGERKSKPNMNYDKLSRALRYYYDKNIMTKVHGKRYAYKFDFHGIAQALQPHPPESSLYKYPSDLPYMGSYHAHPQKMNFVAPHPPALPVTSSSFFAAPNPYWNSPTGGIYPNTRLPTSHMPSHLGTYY
Summary of the method: as §1

[5] = target: ELF1 (Homo sapiens, UniProt P32519 1-619); settings: protein: recombinant; tags: N-terminal GST; dsDNA, one strand shown
Sequence of ELF1 (P32519 whole entry): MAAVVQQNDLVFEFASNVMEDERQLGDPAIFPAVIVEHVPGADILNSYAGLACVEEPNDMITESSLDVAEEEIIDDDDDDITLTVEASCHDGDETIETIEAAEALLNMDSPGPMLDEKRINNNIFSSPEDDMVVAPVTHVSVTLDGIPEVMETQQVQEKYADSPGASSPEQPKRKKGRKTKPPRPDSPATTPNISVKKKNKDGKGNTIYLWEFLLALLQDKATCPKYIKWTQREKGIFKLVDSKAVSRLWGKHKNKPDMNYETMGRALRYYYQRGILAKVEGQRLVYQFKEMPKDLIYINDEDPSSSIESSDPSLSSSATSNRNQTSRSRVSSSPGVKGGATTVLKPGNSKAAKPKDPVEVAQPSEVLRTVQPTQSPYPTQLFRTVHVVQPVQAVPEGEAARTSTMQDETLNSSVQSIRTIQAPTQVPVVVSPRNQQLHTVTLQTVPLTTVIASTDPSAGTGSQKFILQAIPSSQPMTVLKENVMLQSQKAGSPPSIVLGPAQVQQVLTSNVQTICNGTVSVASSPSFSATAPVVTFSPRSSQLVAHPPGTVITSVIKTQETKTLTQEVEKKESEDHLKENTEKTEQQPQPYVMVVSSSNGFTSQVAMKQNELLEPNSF
Summary of the method: as §1

[6] = target: T5, EHF (Homo sapiens, UniProt Q9NZC4 1-300); settings: protein: recombinant; tags: N-terminal GST; dsDNA, one strand shown
T5 sequence: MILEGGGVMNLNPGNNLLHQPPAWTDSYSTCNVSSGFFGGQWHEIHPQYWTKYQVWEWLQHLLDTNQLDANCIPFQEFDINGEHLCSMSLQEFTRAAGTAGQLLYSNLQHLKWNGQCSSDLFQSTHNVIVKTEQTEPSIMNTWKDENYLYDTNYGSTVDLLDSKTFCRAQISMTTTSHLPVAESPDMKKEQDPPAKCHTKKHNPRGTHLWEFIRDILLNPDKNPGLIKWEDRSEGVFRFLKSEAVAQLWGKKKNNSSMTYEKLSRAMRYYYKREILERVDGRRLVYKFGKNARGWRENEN
Summary of the method: as §1

[7] = target: SPI1 (Homo sapiens, UniProt P17947 1-270); settings: protein: recombinant; tags: N-terminal GST; dsDNA, one strand shown
Summary of the method: as §1

[8] = target: SPIB (Homo sapiens, UniProt Q01892 1-262); settings: protein: recombinant; tags: N-terminal GST; dsDNA, one strand shown
Sequence of SPIB (Q01892 whole entry): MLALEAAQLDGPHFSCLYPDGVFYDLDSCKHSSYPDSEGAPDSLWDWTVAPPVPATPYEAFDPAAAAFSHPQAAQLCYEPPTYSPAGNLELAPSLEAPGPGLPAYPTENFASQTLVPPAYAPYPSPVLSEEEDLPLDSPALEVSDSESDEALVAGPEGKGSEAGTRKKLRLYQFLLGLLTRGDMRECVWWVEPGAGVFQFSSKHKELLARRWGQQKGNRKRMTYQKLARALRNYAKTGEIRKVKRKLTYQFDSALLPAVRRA
Summary of the method: as §1

[9] = target: T6, ELK3 (Homo sapiens, UniProt P41970 1-407); settings: protein: recombinant; tags: N-terminal GST; dsDNA, one strand shown
T6 sequence: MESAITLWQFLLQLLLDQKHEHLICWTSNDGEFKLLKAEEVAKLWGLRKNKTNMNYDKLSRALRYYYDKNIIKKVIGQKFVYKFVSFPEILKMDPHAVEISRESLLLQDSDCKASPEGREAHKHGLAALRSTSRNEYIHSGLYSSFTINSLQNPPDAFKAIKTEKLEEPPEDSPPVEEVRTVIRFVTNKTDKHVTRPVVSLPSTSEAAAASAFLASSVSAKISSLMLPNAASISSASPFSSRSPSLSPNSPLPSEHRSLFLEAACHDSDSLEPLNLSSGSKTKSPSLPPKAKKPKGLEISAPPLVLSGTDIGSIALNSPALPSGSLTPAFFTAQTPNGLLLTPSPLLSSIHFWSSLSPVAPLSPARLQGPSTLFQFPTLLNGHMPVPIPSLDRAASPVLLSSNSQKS
Summary of the method: as §1

[10] = target: T7, FEV (Homo sapiens, UniProt Q99581 1-238); settings: protein: recombinant; tags: N-terminal GST; dsDNA, one strand shown
T7 sequence: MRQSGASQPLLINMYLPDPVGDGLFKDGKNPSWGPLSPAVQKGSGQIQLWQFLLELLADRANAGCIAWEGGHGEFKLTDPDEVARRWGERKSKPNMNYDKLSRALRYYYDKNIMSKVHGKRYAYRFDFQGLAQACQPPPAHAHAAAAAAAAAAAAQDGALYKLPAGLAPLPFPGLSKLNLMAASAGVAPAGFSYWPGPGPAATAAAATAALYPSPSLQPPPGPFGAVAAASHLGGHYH
Summary of the method: as §1

[11] = target: ETV5 (Homo sapiens, UniProt P41161 1-510); settings: protein: recombinant; tags: N-terminal GST; dsDNA, one strand shown
Sequence of ETV5 (P41161 whole entry): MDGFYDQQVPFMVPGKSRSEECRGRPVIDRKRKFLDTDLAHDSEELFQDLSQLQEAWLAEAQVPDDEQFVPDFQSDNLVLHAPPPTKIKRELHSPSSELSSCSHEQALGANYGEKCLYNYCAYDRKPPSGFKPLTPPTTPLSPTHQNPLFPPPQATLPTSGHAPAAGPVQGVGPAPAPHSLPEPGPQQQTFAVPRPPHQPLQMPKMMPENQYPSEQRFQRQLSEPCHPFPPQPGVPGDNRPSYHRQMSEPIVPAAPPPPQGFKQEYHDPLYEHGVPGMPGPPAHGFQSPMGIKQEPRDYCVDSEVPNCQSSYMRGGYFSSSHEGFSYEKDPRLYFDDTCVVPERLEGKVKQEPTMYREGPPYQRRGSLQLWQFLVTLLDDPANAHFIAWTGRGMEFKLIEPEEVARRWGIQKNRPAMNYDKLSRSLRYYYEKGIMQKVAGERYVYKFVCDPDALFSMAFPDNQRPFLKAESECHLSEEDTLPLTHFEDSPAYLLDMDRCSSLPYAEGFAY
Summary of the method: as §1

[12] = target: HSF1 (Homo sapiens, UniProt Q00613 1-529); settings: protein: recombinant; tags: N-terminal GST; chain copies: 3; dsDNA, one strand shown
Sequence of HSF1 (Q00613 whole entry): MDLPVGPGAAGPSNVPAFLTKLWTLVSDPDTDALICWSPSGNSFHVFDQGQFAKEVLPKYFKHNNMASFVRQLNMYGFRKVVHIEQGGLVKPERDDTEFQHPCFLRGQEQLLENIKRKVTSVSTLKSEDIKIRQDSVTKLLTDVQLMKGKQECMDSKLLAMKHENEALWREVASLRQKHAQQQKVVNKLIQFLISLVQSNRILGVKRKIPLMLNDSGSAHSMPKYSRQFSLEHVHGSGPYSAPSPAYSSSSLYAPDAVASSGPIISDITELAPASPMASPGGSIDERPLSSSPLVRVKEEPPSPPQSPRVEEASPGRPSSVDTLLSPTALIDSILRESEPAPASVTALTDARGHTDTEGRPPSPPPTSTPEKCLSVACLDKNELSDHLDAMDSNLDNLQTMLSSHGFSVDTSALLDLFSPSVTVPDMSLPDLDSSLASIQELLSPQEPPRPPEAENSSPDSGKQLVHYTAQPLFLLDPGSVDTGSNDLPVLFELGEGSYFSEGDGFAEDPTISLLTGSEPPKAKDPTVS
Summary of the method: as §1

[13] = target: T8, SPIC (Homo sapiens, UniProt Q8N5J4 1-248); settings: protein: recombinant; tags: N-terminal GST; dsDNA, one strand shown
T8 sequence: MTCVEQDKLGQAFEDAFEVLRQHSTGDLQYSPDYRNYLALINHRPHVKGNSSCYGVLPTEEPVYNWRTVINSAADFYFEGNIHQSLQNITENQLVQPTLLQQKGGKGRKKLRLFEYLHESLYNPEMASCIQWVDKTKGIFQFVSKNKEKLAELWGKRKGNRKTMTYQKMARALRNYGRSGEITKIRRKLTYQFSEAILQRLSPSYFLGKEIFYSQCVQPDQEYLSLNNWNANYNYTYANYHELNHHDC
Summary of the method: as §1

[14] = target: ELF4 (Homo sapiens, UniProt Q99607 1-663); settings: protein: recombinant; tags: N-terminal GST; dsDNA, one strand shown
Sequence of ELF4 (Q99607 whole entry): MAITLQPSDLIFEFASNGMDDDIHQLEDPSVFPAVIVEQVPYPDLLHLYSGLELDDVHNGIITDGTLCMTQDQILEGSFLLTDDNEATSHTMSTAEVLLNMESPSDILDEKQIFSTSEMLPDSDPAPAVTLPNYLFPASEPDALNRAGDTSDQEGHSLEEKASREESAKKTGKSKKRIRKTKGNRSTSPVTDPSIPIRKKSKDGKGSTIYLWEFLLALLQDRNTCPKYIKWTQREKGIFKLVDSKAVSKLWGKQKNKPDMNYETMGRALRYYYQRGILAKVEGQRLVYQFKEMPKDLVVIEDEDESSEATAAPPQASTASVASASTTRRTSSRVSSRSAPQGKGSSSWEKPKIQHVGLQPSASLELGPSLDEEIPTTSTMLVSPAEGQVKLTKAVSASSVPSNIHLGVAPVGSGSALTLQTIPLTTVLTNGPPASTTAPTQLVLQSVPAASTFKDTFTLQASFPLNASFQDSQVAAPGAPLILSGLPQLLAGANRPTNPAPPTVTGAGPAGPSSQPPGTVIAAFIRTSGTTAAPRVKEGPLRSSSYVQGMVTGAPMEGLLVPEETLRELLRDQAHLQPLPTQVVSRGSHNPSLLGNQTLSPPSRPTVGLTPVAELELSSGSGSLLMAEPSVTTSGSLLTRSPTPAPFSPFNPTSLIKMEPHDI
Summary of the method: as §1

[15] = target: T9, ELK4 (Homo sapiens, UniProt P28324-2 1-405); settings: protein: recombinant; tags: N-terminal GST; dsDNA, one strand shown
T9 sequence: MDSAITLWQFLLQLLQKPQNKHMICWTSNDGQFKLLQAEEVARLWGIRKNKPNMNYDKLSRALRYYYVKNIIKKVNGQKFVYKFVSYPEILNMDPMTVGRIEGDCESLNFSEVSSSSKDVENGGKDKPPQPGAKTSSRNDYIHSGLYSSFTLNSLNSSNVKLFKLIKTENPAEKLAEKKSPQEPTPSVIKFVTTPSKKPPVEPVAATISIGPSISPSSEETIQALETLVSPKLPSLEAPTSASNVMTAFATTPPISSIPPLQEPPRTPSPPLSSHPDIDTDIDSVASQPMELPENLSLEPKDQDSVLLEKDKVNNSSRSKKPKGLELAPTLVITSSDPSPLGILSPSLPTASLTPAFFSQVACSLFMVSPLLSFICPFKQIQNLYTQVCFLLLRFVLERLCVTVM
Summary of the method: as §1

[16] = target: T10, ETV2 (Homo sapiens, UniProt O00321 1-342); settings: protein: recombinant; tags: N-terminal GST; dsDNA, one strand shown
T10 sequence: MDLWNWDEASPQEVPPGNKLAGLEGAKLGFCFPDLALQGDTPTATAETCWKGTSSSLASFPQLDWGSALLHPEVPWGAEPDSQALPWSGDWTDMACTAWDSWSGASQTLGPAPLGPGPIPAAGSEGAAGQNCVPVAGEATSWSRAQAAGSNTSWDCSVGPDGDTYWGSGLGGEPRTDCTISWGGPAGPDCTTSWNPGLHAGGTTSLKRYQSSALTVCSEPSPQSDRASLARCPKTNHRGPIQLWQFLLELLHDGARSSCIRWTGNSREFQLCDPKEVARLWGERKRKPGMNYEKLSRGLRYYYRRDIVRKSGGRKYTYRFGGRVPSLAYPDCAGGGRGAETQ
Summary of the method: as §1

[17] = target: T11, ELF3 (Homo sapiens, UniProt P78545 1-371); settings: protein: recombinant; tags: N-terminal GST; dsDNA, one strand shown
T11 sequence: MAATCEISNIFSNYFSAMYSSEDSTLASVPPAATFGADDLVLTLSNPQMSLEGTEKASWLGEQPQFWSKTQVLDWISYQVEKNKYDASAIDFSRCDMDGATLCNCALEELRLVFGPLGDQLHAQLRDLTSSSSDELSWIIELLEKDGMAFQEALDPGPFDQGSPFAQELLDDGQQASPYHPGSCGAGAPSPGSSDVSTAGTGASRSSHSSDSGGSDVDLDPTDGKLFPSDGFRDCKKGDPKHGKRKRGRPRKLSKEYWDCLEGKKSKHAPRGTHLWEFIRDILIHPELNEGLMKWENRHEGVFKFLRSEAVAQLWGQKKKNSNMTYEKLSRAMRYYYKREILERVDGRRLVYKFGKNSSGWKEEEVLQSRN
Summary of the method: as §1

[18] = target: CRX (Homo sapiens, UniProt O43186 1-299); settings: protein: recombinant; tags: N-terminal GST; dsDNA, one strand shown
Sequence of CRX (O43186 whole entry): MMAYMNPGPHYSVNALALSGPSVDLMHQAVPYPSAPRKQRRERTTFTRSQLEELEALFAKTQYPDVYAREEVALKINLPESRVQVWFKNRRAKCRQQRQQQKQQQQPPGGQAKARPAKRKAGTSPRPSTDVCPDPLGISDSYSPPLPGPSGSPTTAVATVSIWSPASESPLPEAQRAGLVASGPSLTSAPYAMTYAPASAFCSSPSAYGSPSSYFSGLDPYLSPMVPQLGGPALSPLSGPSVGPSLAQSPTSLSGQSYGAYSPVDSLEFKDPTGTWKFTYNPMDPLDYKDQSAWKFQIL
Summary of the method: as §1

[19] = target: ETV1 (Homo sapiens, UniProt P50549 1-477); settings: protein: recombinant; tags: N-terminal GST; dsDNA, one strand shown
Sequence of ETV1 (P50549 whole entry): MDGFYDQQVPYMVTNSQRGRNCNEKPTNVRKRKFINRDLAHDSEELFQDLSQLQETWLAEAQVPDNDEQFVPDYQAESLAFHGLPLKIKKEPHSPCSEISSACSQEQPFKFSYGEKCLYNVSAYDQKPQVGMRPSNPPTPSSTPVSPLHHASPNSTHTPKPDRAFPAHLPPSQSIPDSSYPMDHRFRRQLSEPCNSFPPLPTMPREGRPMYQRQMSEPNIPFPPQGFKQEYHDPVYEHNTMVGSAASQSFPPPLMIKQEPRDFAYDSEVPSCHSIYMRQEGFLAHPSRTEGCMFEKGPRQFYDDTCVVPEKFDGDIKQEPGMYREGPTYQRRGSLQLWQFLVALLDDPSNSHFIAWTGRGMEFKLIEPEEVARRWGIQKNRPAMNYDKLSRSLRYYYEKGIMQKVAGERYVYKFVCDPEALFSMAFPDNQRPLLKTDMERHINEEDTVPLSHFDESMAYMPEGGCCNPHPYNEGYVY
Summary of the method: as §1

TGTTCC
binding signal [1]: 1.69 fold enrichment (6-mer frequency, TF over GST control) | binding signal [2]: 1.61 fold enrichment (6-mer frequency, TF over GST control) | binding signal [3]: 1.74 fold enrichment (6-mer frequency, TF over GST control) | binding signal [4]: 1.68 fold enrichment (6-mer frequency, TF over GST control) | binding signal [5]: 1.66 fold enrichment (6-mer frequency, TF over GST control) | binding signal [6]: 1.83 fold enrichment (6-mer frequency, TF over GST control) | binding signal [7]: 1.81 fold enrichment (6-mer frequency, TF over GST control) | binding signal [8]: 1.8 fold enrichment (6-mer frequency, TF over GST control) | binding signal [9]: 1.5 fold enrichment (6-mer frequency, TF over GST control) | binding signal [10]: 1.69 fold enrichment (6-mer frequency, TF over GST control) | binding signal [11]: 1.71 fold enrichment (6-mer frequency, TF over GST control) | binding signal [12]: 1.85 fold enrichment (6-mer frequency, TF over GST control) | binding signal [13]: 2 fold enrichment (6-mer frequency, TF over GST control) | binding signal [14]: 1.64 fold enrichment (6-mer frequency, TF over GST control) | binding signal [15]: 1.49 fold enrichment (6-mer frequency, TF over GST control) | binding signal [16]: 1.78 fold enrichment (6-mer frequency, TF over GST control) | binding signal [17]: 1.6 fold enrichment (6-mer frequency, TF over GST control) | binding signal [18]: 1.21 fold enrichment (6-mer frequency, TF over GST control) | binding signal [19]: 1.86 fold enrichment (6-mer frequency, TF over GST control)
